This is an account of results in PubChem BioAssay (Tox21).

Each structure is given as a SMILES string. Several values for one entry are separate records, joined by “and”; a condition that tells them apart may be missing. Equal values may be shown once. Results filed as inconclusive are left out. A structure can be active in one record and inactive in another. Activity calls are given as the source filed them. Unless noted, calls follow the shape of the dose curve; as a rule, active = well fitted curve in the direction sought with a large enough effect in the repeat runs; inconclusive = weak or mixed curves; inactive = no such curve, though single readings can be large; an effect the other way counts as inactive or inconclusive.

Test [1] is described as follows: qHTS assay to identify small molecule agonists of the hypoxia (HIF-1) signaling pathway - cell viability counter screen (AID 1224844; calls by dose curve; also: nearly all actives have a fitted effect of over 50% in size; also: potency is read from the fitted curve at half-maximal effect). The essentials: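 HRE-bla ME-180 cells in medium with 0.5% dialyzed FBS were preincubated 5 hrs at 37C, exposed to compounds for 17 hrs, then viability was read as CellTiter-Glo luminescence after 30 min at room temperature, in the reporter wells.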
Background: In qHTS, concentration-response curves come from the screen itself.

Test [2] in a line: qHTS assay to identify small molecule agonists of H2AX (AID 1224845; active = well fitted activation curve with a large enough effect in the signal ratio in the repeat runs, not every such curve was filed as active; the % refers to the signal ratio; also: potency is read from the fitted curve at half-maximal effect). The essentials: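 Wild-type CHO-K1 cells, plated overnight, exposed 3hr at 37C to 15 concentrations (0.76% DMSO final). Lysed, then HTRF anti-pH2AX (S139) cryptate and anti-H2AX-d2 antibodies, 24 hr room temperature; 665/620 nm emission read.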
Test [3] can be described thus: qHTS assay to identify small molecule agonists of H2AX - cell viability counter screen (AID 1224847; calls by dose curve; also: nearly all actives have a fitted effect of over 30% in size; also: potency is read from the fitted curve at half-maximal effect). The essentials:
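Counter-screen for viability: CellTiter-Glo ATP luminescence read after 3 h compound treatment (15-point titration, 0.76% DMSO final) of CHO-K1 cells at 37C, with 30 min room-temperature reagent incubation.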

The nature of test [4]: qHTS RealTime-Glo MT Cell Viability Assay in HepG2 cells - 24 hour (AID 1224867). Also: nearly all actives have a fitted effect of over 50% in size. Also: potency is read from the fitted curve at half-maximal effect. The method, boiled down: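 Compound treatment began 5 h after plating HepG2 cells (600/well) with NanoLuc luciferase and prosubstrate. Plates stayed at 37 C for 40 h; luminescence was captured at six time points, 0 h through 40 h.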
Test [5] is described as follows: qHTS RealTime-Glo MT Cell Viability Assay in HEK293 cells - 32 hour (AID 1224868). Also: nearly all actives have a fitted effect of over 50% in size. Also: potency is read from the fitted curve at half-maximal effect. The essentials:
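Quantitative high-throughput screen of the Tox21 10K library in HEK293: cells and RealTime-Glo reagents plated together, compound added at 5 h, luminescence monitored through 40 h at 37 C.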

The nature of test [6]: A CellTox Green Cytotoxicity Assay to monitor cytotoxicity in HEK293 cells - 0 hour (AID 1224869). Also: nearly all actives have a fitted effect of over 50% in size. The essentials:
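HEK293 cells premixed with CellTox Green dye were seeded at 600 cells/well and left 5 h at 37 C/5% CO2 before pin transfer of 23 nL compound in DMSO. Fluorescence from dye bound to dead-cell DNA was read during 40 h treatment.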

Test [7] can be described thus: qHTS RealTime-Glo MT Cell Viability Assay in HepG2 cells - 40 hour (AID 1224870). Also: nearly all actives have a fitted effect of over 50% in size. Also: potency is read from the fitted curve at half-maximal effect. The method, boiled down:
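HepG2 cells (600/well) mixed with RealTime-Glo MT reagent, settled 5 h at 37 C/5% CO2 before compound addition. Nonlytic NanoLuc luminescence from viable-cell prosubstrate reduction read repeatedly during 40 h treatment at 37 C.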

Test [8] in a line: qHTS assay to identify small molecule agonists of the hypoxia (HIF-1) signaling pathway (AID 1224846; active = well fitted activation curve with a large enough effect in the signal ratio in the repeat runs, not every such curve was filed as active; the % refers to the signal ratio). The essentials: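 HRE-bla ME-180 cells (beta-lactamase reporter under hypoxia response element) were plated at 2,000 cells/well in medium with 0.5% dialyzed FBS, rested 5 hrs, then given compounds in DMSO for 17 hrs at 37C, 5% CO2. Reporter induction was read with CCF4-AM FRET substrate.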

The nature of test [9]: qHTS assay to identify small molecule antagonists of the estrogen related receptor (ERR) signaling pathway from Tox21 library (AID 1224848). Also: nearly all actives have a fitted effect of over 50% in size. Also: potency is read from the fitted curve at half-maximal effect. The method, boiled down: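 ERR reporter cell line (from NTP) seeded 2,000 cells/well, rested 6 h at 37 C/5% CO2, then pin-dosed with compounds in DMSO. After 18 h at 37 C, ONE-Glo added; luminescence read after 30 min at room temperature.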

Test [10] is described as follows: qHTS assay to identify small molecule agonists of the estrogen related receptor (ERR) signaling pathway from Tox21 library (AID 1224849; calls by dose curve; also: nearly all actives have a fitted effect of over 15% in size). The note with it: ERR reporter cell line, ONE-Glo luciferase, 18 h. The essentials:
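ERR reporter cell line (NTP) seeded, rested 6 h at 37 C/5% CO2, then pinned with Tox21 compounds in DMSO. After 18 h at 37 C, ONE-Glo luciferase luminescence was read following 30 min at room temperature.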
% is scaled to controls: 0 for no effect and ±100 for the full control effect.

On to `C[N+](C)(C)CC(=O)[O-]`, for which the Potency entry in [1], in [2], in test [3], in [4], in test [5] and in test [6] was “inactive” in each case. Moreover, the Potency entry in [7] is “inactive”.
As to `CC1(C)Cc2cccc(O)c2O1`, the Potency result in [1], in test [2], in test [3], in [4], in test [5] and in test [6] was “inactive” in each case. For the same molecule, the Potency result in [7] is “inactive”.
On to `Nc1ccc([N+](=O)[O-])cc1N`, for which the Potency in [1] is 21.9 µM (active) and inactive. Further, the outcome in test [8] was inactive. In addition, the Potency result in test [3], in test [9], in test [4], in [5] and in test [7] was “inactive” in each case. Besides, the activity change, positive = activation in test [10] (at 92.4 µM (top of the series)) was -63% (inactive) and 34.6% (active).
As for `Clc1ccccc1-c1nnc(-c2ccccc2Cl)nn1`, the Potency result in test [1], in test [2], in test [4], in test [5], in test [6] and in test [7] was “inactive” throughout. Also, the Potency in test [3] was 100 µM (active).
In the case of `O=NN(c1ccccc1)c1ccccc1`, the Potency entry in test [1], in test [2], in test [3], in [4], in test [5] and in test [6] was “inactive” each time. Moreover, the Potency result in [7] is “inactive”.
On to `CC(C)=CC1C(C(=O)OCc2cccc(Oc3ccccc3)c2)C1(C)C` (configuration not stated), for which the Potency entry in test [1], in test [2], in test [9], in test [4], in test [5] and in test [7] was “inactive” in each case. The activity change, positive = activation in [10] (at 42.5 µM (top of the series)) is -0.963% (inactive); in test [10] (at 92.4 µM (top of the series)) it was -0.843% (inactive).
Take `c1ccc2c(c1)Nc1ccccc1S2`: the Potency entry in [1], in test [3], in test [9], in [4], in test [6] and in [7] was “inactive” each time. Also, the activity change, positive = activation was -0.479% (inactive) in [10] (at 42.5 µM (top of the series)) and -21.3% (inactive) in test [10] (at 92.4 µM (top of the series)). Moreover, the Potency in [5] was 11 µM (active) and 13.4 µM (active).
For the molecule `COc1ccc(CO)cc1`, the Potency entry in [1], in [2], in [3], in test [4], in [5] and in test [7] was “inactive” throughout.
On to `C[N+](C)(C)CC(=O)O`, for which the Potency result in test [1], in test [2], in [3], in test [4], in [5] and in [6] was “inactive” throughout. Moreover, the Potency entry in [7] is “inactive”.
With `O=[N+]([O-])c1ccc(Cl)c([N+](=O)[O-])c1`, the Potency in test [1] is 19.8 µM (active) and 13.8 µM (active); in test [3], 102 µM (active); in [9], 24.7 µM (active) and 24.3 µM (active); in [4], 35.2 µM (active) and 17.4 µM (active); in [5], 9.92 µM (active) and 12.3 µM (active); in test [7], 35.2 µM (active) and 17.4 µM (active). Moreover, in test [10] (at 92.4 µM (top of the series)), the activity change, positive = activation was -81.7% (inactive) and -78.5% (inactive). Besides, in test [6], the Potency entry was “inactive”.
For `C[C@]12CC[C@H]3[C@@H](CCC4=CC(=O)CC[C@@H]43)[C@@H]1CC[C@@H]2O`, the Potency result in test [1], in test [3], in test [4], in test [5] and in test [7] was “inactive” in each case. Also, the Potency in test [2] was 99.8 µM (active).
With `CC(C)Nc1ccc(Nc2ccccc2)cc1`, the Potency in test [3] was 50.3 µM (active) and 89.8 µM (active); in test [9], 15.3 µM (active) and 48.6 µM (active); in test [4] it was 54.7 µM (active) and 49 µM (active); in test [5] it was 17.3 µM (active) and 19.5 µM (active). Further, in test [10] (at 92.4 µM (top of the series)), the activity change, positive = activation is -81.7% (inactive) and -69.9% (inactive). Moreover, the Potency entry in test [6] was “inactive”.
As to `CCC(=O)Nc1ccc(Cl)c(Cl)c1`, the Potency entry in test [1], in [2], in test [3], in test [4], in test [6] and in test [7] was “inactive” each time. Moreover, the Potency in [5] was 44.5 µM (active).
In the case of `ClC(Cl)=C(Cl)C(Cl)=C(Cl)Cl`, the Potency entry in test [1], in [2], in test [3], in [4], in test [5] and in [6] was “inactive” each time. Further, in [7], the Potency result is “inactive”.
As to `ClCc1ccccn1`, the Potency entry in test [1], in test [2], in test [3], in test [4], in test [5] and in test [7] was “inactive” in each case.
Consider `Cl`, for which the Potency entry in test [1], in test [2], in test [3], in [4], in test [5] and in [7] was “inactive” each time.
